The full data set covers some 7,900 targets. This sample favours those with a hit. About 0.6% of all pairs of compound and target were hits. A number with no mark means an inactive call.
Assays:
Assay in all cases: log2 fold change, soluble protein after heating vs DMSO (PISA); higher = thermal stabilisation; K562 cells, 10 uM, 30 min; active = over 0.2 and 3.5 SD of the protein, either way, in both replicates (recomputed)
erlotinib = compound: C#Cc1cccc(Nc2ncnc3cc(OCCOC)c(OCCOC)cc23)c1 [erlotinib]
How it was run: (§1)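 K562 cells at 2×10^6 cells/mL were given 10 μM compound for 30 min. Aliquots then went through 3 min of heating across 48°C-58°C, were pooled, and were extracted in PBS with 0.5% NP-40 at 4°C, and the supernatant after 21,000xg for 90 min was quantified by TMTpro 16plex LC-MS/MS with channel sums equalised. Thermal stability relative to control samples, from duplicates, is given as log2 fold change.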

[1] = compound: C/C(=N\NC(=O)C1=CC(=CC=C1)S(=O)(=O)N2CCOCC2)/C3=C(C=CC(=C3)Cl)O
How it was run: as §1

[2] = compound: C1=CC(=C(C=C1Cl)C2=NC3=NC=CN=C3C(=N2)NC4=CC=NC=C4)F
How it was run: as §1

[3] = compound: C1=CC(=CC=C1C2=NC3=C(N2)C=C(C=C3)C(=O)N)OC4=CC=C(C=C4)Cl
How it was run: as §1

[4] = compound: C1=CC2=C(C=CC(=C2)/C=C\3/C(=O)NC(=NCC4=CC=CS4)S3)N=C1
How it was run: as §1

[5] = compound: C1=CC2=NC=CN=C2C=C1/C=C/3\C(=O)NC(=O)S3
How it was run: as §1

[6] = compound: C1=CC=C(C=C1)C2=NC(=C(N2)C3=CC=NC=C3)C4=CC(=C(C=C4)Cl)O
How it was run: as §1

[7] = compound: C1=CC=C2C(=C1)C3=NNC4=CC=CC(=C43)C2=O
How it was run: as §1

[8] = compound: C1CCN(C1)C(=O)NC2=CC=CC(=C2)NC3=NC=C(C(=N3)NCCC4=CN=CN4)Br
How it was run: as §1

[9] = compound: C1CN(CCC1(CC2=CC=C(C=C2)Cl)N)C3=NC=NC4=C3C=CN4
How it was run: as §1

IRAK-1-4 Inhibitor I = compound: C1COCCN1CCN2C3=CC=CC=C3N=C2NC(=O)C4=CC(=CC=C4)[N+](=O)[O-] [IRAK-1-4 Inhibitor I]
How it was run: as §1

ibrutinib = compound: C=CC(=O)N1CCC[C@@H](n2nc(-c3ccc(Oc4ccccc4)cc3)c3c(N)ncnc32)C1 [ibrutinib]
How it was run: as §1

[10] = compound: CC(=O)c1cnc2ccc(-c3cc(Cl)c(O)c(Cl)c3)nc2c1N[C@H]1CC[C@H](CN(C)C)CC1
How it was run: as §1

ralimetinib = compound: CC(C)(C)Cn1c(N)nc2ccc(-c3[nH]c(C(C)(C)C)nc3-c3ccc(F)cc3)nc21 [ralimetinib]
How it was run: as §1

[11] = compound: CC(C)(O)CC(=O)NCCn1ccc2ncnc(Nc3ccc(Oc4cccc(C(F)(F)F)c4)c(Cl)c3)c21
How it was run: as §1

[12] = compound: CC(C)C1=C2N=C(C=C(N2N=C1)NCC3=CC=CC=C3)NCCCCCCN
How it was run: as §1

[13] = compound: CC(C)C[C@@H](C=O)NC(=O)[C@H](CC(C)C)NC(=O)[C@H](CC(C)C)NC(=O)OCc1ccccc1
How it was run: as §1

pinometostat = compound: CC(C)N(C[C@H]1O[C@@H](n2cnc3c(N)ncnc32)[C@H](O)[C@@H]1O)[C@H]1C[C@@H](CCc2nc3cc(C(C)(C)C)ccc3[nH]2)C1 [pinometostat]
How it was run: as §1

[14] = compound: CC1=C(C(CC(=O)N1)C2=CC=C(C=C2)C(F)(F)F)C(=O)NC3=C(C=C4C(=C3)C=NN4)F
How it was run: as §1

[15] = compound: CC1=C(C2=C(C=C1)C(=O)C3=CC=CC=C3N2CCCN)C
How it was run: as §1

Chain of UniProt Q8IV08 (Q8IV08 whole entry, looked up): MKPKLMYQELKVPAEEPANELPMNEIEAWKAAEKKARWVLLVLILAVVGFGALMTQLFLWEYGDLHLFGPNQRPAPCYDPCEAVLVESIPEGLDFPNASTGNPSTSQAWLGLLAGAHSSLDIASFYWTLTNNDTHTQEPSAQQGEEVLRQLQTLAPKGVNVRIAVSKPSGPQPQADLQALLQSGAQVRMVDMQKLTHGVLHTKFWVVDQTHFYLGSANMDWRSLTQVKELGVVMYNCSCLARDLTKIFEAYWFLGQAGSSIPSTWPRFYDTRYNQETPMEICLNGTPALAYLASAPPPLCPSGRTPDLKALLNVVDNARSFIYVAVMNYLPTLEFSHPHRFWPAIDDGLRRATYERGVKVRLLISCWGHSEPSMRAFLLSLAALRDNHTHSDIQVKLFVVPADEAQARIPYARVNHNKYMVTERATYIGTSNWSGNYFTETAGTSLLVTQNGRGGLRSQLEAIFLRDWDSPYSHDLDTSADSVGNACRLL
Chain of UniProt Q8NHP8 (Q8NHP8 whole entry, looked up): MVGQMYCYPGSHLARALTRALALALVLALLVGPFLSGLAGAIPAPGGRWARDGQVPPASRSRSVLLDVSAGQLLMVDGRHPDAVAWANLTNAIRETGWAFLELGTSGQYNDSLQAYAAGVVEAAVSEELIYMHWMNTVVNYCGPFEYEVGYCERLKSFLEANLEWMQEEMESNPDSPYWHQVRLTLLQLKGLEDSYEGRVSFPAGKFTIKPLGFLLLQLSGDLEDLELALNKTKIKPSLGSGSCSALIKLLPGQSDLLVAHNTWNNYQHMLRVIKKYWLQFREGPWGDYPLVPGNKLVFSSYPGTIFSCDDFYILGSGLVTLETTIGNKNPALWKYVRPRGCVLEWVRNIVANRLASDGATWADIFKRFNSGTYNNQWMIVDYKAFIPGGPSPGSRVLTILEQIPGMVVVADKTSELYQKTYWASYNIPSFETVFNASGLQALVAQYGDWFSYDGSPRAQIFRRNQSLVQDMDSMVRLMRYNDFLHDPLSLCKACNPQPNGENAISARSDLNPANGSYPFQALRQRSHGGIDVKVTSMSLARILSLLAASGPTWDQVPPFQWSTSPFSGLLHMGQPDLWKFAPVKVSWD
Chain of UniProt Q13523 (Q13523 whole entry, looked up): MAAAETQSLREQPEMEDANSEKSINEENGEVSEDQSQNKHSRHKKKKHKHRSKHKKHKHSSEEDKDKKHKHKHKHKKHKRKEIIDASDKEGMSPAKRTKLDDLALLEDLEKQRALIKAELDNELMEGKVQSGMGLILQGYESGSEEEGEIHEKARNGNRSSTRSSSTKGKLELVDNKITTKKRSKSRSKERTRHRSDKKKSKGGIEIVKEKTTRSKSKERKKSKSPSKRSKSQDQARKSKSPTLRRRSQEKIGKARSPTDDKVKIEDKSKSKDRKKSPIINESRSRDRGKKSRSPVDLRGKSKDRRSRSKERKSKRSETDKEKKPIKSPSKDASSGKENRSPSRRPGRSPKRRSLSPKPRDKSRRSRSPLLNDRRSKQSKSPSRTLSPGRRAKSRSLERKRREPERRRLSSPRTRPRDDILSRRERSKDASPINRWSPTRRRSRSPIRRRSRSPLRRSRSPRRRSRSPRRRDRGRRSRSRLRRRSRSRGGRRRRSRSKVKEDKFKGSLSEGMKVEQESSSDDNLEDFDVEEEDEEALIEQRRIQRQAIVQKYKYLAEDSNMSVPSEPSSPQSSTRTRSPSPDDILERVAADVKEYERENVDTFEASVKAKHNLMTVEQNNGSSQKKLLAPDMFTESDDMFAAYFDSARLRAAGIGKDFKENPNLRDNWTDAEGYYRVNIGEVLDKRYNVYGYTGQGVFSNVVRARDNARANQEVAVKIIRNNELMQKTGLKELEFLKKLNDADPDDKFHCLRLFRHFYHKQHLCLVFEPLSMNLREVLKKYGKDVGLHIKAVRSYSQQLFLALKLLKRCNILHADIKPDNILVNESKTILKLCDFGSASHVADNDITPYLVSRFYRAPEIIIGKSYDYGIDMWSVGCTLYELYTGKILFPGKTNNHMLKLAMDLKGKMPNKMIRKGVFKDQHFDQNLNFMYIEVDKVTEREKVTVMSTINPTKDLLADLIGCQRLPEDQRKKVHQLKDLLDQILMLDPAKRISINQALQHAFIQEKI
Chain of UniProt O95453 (O95453 whole entry, looked up): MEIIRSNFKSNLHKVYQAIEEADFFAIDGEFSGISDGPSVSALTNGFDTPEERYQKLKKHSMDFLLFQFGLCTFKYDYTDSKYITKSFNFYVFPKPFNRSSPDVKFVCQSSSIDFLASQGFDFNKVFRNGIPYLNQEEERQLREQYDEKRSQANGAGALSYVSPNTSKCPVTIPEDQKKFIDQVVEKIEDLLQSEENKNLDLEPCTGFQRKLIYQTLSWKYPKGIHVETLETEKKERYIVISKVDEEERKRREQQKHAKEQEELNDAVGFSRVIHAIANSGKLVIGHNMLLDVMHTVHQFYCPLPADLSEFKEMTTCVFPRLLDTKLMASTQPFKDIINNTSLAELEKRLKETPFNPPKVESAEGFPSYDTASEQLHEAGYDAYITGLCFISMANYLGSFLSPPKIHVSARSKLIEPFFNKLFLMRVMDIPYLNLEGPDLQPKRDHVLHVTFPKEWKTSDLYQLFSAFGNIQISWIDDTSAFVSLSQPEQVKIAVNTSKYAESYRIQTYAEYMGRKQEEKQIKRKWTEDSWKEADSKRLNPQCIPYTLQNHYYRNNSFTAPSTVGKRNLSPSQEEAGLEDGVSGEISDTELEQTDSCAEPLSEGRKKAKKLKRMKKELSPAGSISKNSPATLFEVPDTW
Chain of UniProt Q29RF7 (Q29RF7 whole entry, looked up): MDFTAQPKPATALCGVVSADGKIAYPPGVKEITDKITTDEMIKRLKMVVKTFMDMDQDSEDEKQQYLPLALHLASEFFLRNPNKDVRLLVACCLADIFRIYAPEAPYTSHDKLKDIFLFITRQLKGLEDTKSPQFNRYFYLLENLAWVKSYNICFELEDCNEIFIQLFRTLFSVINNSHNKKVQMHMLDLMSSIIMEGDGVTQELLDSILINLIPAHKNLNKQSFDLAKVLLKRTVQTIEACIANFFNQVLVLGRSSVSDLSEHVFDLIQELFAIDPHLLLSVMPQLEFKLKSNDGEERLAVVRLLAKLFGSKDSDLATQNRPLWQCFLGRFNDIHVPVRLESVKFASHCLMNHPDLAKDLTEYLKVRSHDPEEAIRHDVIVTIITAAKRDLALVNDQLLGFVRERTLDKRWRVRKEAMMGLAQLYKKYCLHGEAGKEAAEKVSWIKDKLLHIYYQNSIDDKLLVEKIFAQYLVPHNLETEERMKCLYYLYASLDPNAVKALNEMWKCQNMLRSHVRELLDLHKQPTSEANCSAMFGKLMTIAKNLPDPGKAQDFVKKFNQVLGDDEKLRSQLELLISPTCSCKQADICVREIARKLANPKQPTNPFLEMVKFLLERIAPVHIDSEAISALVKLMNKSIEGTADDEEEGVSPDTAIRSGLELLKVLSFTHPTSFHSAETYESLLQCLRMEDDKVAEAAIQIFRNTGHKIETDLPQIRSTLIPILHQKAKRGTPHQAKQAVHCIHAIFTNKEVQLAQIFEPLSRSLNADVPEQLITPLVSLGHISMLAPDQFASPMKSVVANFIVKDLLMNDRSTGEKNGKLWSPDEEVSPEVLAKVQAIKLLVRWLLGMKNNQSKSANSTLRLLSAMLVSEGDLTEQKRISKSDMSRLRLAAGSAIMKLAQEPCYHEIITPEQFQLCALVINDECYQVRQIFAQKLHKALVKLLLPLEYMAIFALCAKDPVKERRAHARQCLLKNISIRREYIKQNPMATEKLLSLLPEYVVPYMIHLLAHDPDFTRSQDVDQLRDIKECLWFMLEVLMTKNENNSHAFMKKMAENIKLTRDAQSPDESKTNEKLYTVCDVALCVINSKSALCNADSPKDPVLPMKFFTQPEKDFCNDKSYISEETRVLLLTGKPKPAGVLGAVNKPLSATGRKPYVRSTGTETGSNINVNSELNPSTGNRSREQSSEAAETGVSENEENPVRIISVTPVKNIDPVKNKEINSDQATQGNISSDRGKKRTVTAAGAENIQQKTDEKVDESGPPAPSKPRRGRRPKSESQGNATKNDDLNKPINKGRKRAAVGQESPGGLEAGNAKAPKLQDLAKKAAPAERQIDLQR
Chain of UniProt Q8N5Y8 (Q8N5Y8 whole entry, looked up): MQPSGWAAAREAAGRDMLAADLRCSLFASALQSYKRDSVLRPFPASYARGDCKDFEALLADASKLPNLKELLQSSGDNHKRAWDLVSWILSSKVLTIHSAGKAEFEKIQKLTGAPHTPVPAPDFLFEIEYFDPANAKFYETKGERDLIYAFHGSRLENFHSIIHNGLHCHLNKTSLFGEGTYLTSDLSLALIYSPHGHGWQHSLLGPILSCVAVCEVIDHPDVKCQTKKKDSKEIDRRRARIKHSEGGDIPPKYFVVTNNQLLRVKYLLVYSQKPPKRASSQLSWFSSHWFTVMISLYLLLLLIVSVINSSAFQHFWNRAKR
Chain of UniProt Q05655 (Q05655 whole entry, looked up): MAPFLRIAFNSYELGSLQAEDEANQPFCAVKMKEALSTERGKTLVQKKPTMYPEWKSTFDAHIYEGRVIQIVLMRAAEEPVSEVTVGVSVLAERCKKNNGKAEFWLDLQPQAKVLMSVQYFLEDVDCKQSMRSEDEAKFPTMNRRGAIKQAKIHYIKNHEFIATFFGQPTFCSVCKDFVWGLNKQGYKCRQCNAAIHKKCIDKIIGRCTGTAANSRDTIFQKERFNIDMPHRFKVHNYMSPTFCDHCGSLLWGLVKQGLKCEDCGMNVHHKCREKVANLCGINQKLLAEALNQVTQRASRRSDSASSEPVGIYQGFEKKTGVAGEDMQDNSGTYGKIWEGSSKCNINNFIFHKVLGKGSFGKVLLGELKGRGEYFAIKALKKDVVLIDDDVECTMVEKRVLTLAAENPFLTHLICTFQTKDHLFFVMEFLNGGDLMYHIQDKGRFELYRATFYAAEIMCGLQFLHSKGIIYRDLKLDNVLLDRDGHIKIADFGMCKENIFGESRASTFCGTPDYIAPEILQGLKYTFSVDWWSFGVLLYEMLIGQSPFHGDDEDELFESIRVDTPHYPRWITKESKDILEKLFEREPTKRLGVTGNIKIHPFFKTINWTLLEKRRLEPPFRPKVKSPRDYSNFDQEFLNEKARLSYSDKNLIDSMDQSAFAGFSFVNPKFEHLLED

Target	log2 fold change (erlotinib)	log2 fold change [1]	log2 fold change [2]	log2 fold change [3]	log2 fold change [4]	log2 fold change [5]	log2 fold change [6]	log2 fold change [7]	log2 fold change [8]	log2 fold change [9]	log2 fold change (IRAK-1-4 Inhibitor I)	log2 fold change (ibrutinib)	log2 fold change [10]	log2 fold change (ralimetinib)	log2 fold change [11]	log2 fold change [12]	log2 fold change [13]	log2 fold change (pinometostat)	log2 fold change [14]	log2 fold change [15]
PRKCD (UniProt Q05655)	-0.01	0.004	0.028	0.065	0.016	0.044	-0.006	-0.008	0.009	-0.001	0.043	-0.027	-0.685 (active)	-0.041	-0.013	-0.004	0.022	0.017	-0.024	0
PLD3 (UniProt Q8IV08)	-0.012	0.029	0.054	0.023	0.04	0.024	-0.061	0.006	0.001	0.048	0.022	-0.031	-0.042	-0.039	-0.022	-0.079	0.05	-0.005	0.003	-0.023
PTPA (UniProt A6PVN8)	-0.061	0.21	-0.107	0.367	0.088	0.031	0.063	0.065	0.01	0.031	–	0.063	-0.241	-0.07	-0.052	0.122	-0.002	–	0.026	-0.104
PDS5A (UniProt Q29RF7)	0.225	0.132	0.04	-0.227	0.05	-0.176	0.14	0.108	-0.25	-0.267	-0.168	-0.041	-0.063	-0.012	-0.344	-0.61	0.272	0.045	0.221	-0.103
PNN (UniProt Q9H307)	0.007	-0.001	0.032	0.024	0.025	0.085	-0.107	-0.11	–	–	0.051	-0.047	-0.134	0.032	0.004	-0.146	0.145	0.124	0.056	–
PRPF4B (UniProt Q13523)	0.002	0.044	-0.213	0.074	-0.046	-0.064	-0.14	-0.12	-0.103	-0.113	-0.126	-0.015	-0.263	-0.001	0.138	-0.029	0.077	0.099	-0.006	-0.209
PARP16 isoform 3 (UniProt Q8N5Y8)	0.025	0.049	-0.055	-0.018	-0.029	0.102	–	-0.013	-0.026	0.067	-0.036	-0.13	-0.003	–	0.032	-0.012	–	-0.097	-0.009	-0.027
PARP1 (UniProt P09874)	0.076	0.135	0.042	-0.005	0.098	-0.042	0.137	0.35	-0.078	-0.042	-0.068	-0.027	-0.052	0.039	0.108	-0.068	0.018	-0.009	-0.004	0.578 (active)
PLBD2 (UniProt Q8NHP8)	-0.022	-0.048	0.026	0.01	0.009	0.037	0.01	-0.02	-0.018	0.018	0.04	0.009	0.003	-0.071	-0.01	-0.106	0.025	0.001	-0.018	-0.023
PELP1 (UniProt Q8IZL8)	0.082	0.044	-0.035	0.008	-0.032	-0.008	0.007	-0.053	-0.041	0.08	0.017	-0.017	-0.106	0.04	-0.031	0.017	-0.019	0.008	0.029	-2.07 (active)
PIK3C3 (UniProt Q8NEB9)	-0.005	-0.004	-0.157	-0.005	0.011	0.087	-0.007	0.048	-0.024	0.06	-0.012	-0.005	0.058	0.082	0.002	-0.003	0.035	0.14	-0.021	0.013
PTTG1IP (UniProt P53801)	-0.011	-0.06	-0.039	-0.001	0.026	0.033	–	-0.082	0.037	0.01	-0.122	0.028	-0.004	–	-0.031	0.029	–	0.028	0.084	-0.119
PLEKHM2 (UniProt Q8IWE5)	0.228	0.07	0.034	-0.03	0.075	0.069	0.082	-0.065	-0.005	-0.066	-0.018	-0.073	-0.085	0.162	0.016	-0.034	-0.102	-0.042	-0.069	0.016
PRKCE (UniProt Q02156)	-0.076	0.107	0.111	0.057	0.06	0.057	–	0.004	-0.019	-0.095	-0.02	-0.013	-0.468 (active)	–	-0.026	-0.153	–	-0.051	-0.059	-0.009
PARN (UniProt O95453)	0	0.052	0.08	-0.008	-0.028	0.034	-0.019	-0.001	-0.02	0.109	0.002	-0.047	-0.092	-0.013	-0.02	-0.025	0.018	-0.018	0.01	0.033

Source: the supplement of paper PMC10849652
